Assay outcomes deposited in PubChem BioAssay by National Center for Advancing Translational Sciences (NCATS).
uPA surface inh = qHTS for Inhibitors of Cell Surface uPA Generation; 0.31% of 330,000 active; Potency, µM (highest dose often 38.3 µM), for inactives: at the top dose activity change, negative = inhibition, most hits filed as inhibitors; cell surface uPA generation assay, qHTS; active = well fitted inhibition curve with a large enough effect; inconclusive = small, poorly fitted or top-dose-only effect; inactive = no such curve, though single readings can be large or run the other way; tested in mouse RAW 264.7 cells; note: potency is the fitted concentration of half-maximal effect; % is set by controls: 0 for no effect and ±100 for the full control effect; nearly all actives have a fitted effect of over 55% in size
Mm-Cpn inhibitor = Inhibitors of TCP-1 ring complex (TRiC) of Methanococcus maripaludis (MmCpn): qHTS. Chaperonin Mm-Cpn (Methanococcus maripaludis). purified Mm-Cpn ATPase, ADP Transcreener TR-FRET. Potency, µM (titrated, usually from 76.9 µM), without a hit: at the top dose activity, negative = inhibition, actives largely listed as inhibitors. 0.031% of 330,000 active. AID 504842, 2011; note: potency is the fitted concentration of half-maximal effect; % is set by controls: 0 for no effect and ±100 for the full control effect; nearly all actives have a fitted effect of over 80% in size
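25 nM Mm-CPN + cpd, 10 min 37°C; + 10 uM ATP, 30 min 37°C; buffer 30 mM Tris pH 7.4, 100 mM KCl, 5 mM MgCl2, 1 mM DTT; Transcreener ADP HTRF detection 30 min RT.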
GLP1R cytotox = qHTS of GLP-1 Receptor Inverse Agonists: Cytotox Screen; HEK293 cAMP-luciferase reporter cells, luminescence, 24 h; Potency, µM (highest dose often 38.3 µM), for inactives: at the top dose activity change, negative = inhibition, most hits filed as inhibitors; 0.13% of 410,000 active; AID 624418, 2012;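 note: loss of luciferase light is scored as toxicity; potency is the fitted concentration of half-maximal effect; % is set by controls: 0 for no effect and ±100 for the full control effect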
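1536-well qHTS counterscreen of the MLSMR; 200 cells/uL, 12 h pre-incubation, 23 nL cpd, 24 h at 37 deg C 5% CO2, luciferase detection reagent, 12 min RT, luminescence. Inhibition = undesired.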
GLP-1R inv ag = qHTS of GLP-1 Receptor Inverse Agonists (Inhibition Mode); AID 624417, 2012; HEK293 GLP-1R CRE-luciferase, luminescence, 24 h; GLP-1R form is constitutively active; 1.6% of 410,000 active; Potency, µM (series often up to 38.3 µM), without a hit: at the top dose activity change, negative = inhibition, hits mostly inhibitors; Glucagon-like peptide 1 receptor (Homo sapiens), P43220; note: potency is the fitted concentration of half-maximal effect; % is set by controls: 0 for no effect and ±100 for the full control effect; nearly all actives have a fitted effect of over 55% in size
Target sequence (P43220 whole entry, looked up): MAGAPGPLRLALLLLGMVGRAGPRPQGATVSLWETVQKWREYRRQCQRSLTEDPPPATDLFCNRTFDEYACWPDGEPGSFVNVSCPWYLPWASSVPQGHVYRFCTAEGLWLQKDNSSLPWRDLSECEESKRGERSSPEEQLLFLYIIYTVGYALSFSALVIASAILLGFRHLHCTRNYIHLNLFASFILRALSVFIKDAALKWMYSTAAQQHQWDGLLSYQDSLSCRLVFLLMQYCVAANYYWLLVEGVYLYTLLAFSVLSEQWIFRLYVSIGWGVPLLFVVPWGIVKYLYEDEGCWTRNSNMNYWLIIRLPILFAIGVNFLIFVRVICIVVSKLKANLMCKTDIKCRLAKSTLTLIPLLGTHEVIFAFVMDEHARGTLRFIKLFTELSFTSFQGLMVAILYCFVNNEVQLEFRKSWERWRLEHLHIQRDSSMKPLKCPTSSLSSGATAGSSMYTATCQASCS
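Inverse agonism was detected as reduced cAMP-driven luciferase luminescence after 24 h compound treatment. The cells were HEK293 clones expressing constitutively active human GLP-1R with the reporter. Reporter-only and GPR119 cell lines served as counterscreen controls.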
GLP1R ag = qHTS of GLP-1 Receptor Agonists. HEK293 GLP-1R CRE-luciferase, luminescence, 4-6 h; cells express a hypersensitive GLP-1R form. Potency, µM (highest dose often 45.6 µM), for inactives: at the top dose activation, most hits filed as activators. 0.007% of 380,000 active; note: potency is the fitted concentration of half-maximal effect; % of control where 0% means no effect
CCT chaperon mod = High-Throughput Screening for Modulators of Cytosolic Chaperonin Activity; purified chaperonin ATPase assay, HTRF ADP detection, 30 min; activity change, % (no concentration beside the values), hits read low; 0.3% of 360,000 active; in the data active = activity change below about -30%; note: % is set by controls: 0 for no effect and ±100 for the full control effect
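Enzyme 40 or 20 nM (batch-dependent) in Tris pH 7.4/KCl/MgCl2/DTT; cpd 76 uM single point; ATP 10 uM; 30 min 37 °C; Transcreener ADP HTRF detection, 30 min RT; ratio 665/615.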
The depositor's hits bear a star; i = inactive; ? = inconclusive; nt = not tested or not shown. This is a sample that favours compounds with a hit; in the whole collection about 2.2% have one here. Unless noted, calls come from the whole dose curve; as a rule, active = well fitted curve in the direction sought with a large enough effect; inconclusive = small, poorly fitted or top-dose-only effect, or another doubt; inactive = no such curve, though single readings can be large; an effect the other way counts as inactive or inconclusive.

SMILES | uPA surface inh | Mm-Cpn inhibitor | GLP1R cytotox | GLP-1R inv ag | GLP1R ag | CCT chaperon mod
COc1ccc(C(=O)Nc2nnc(S(=O)(=O)N3CCCc4ccccc43)s2)cc1 | nt | nt | -4% | 3% | nt | nt
O=C(NCc1ccccc1)c1cccc(NC(=O)c2ccccc2)c1 | ? | nt | -27% | 8.9µM* | -3% | -3
Cc1cccc(NC(=O)c2oc3ccccc3c2NC(=O)Cc2coc3cc(C)cc(C)c23)c1 | nt | nt | -10% | 12% | nt | nt
Cn1cccc1/C=C1\SC(=Nc2ccccc2)NC1=O | 1.4µM* | -6% | ? | ? | ? | 1
COc1ccc(-c2csc(NC(=O)c3ccccc3NS(=O)(=O)c3ccc(C)cc3)n2)cc1 | -3% | -21% | 5% | 4.5µM* | -30% | 1
CCOC(=O)N1CCN(C(=O)C[C@@H]2C[C@@]3(C(=O)OCC)CCCC=C3N(Cc3ccc(Cl)cc3Cl)C2=O)CC1 | nt | nt | 1% | ? | 0% | -2
CC(NC(=O)CCl)c1ccc(Cl)c(Cl)c1 (centres undefined) | -10% | 1% | ? | 0% | -2% | -3
c1ccc(COc2cccc(-c3cc4nc(NCc5cccs5)ccn4n3)c2)cc1 | nt | nt | -14% | 4.5µM* | 16% | 2
COc1cc(Cl)c(C)cc1Nc1c2c(nc3ccccc13)CCC2 | nt | nt | ? | 11µM* | nt | nt
Cc1ccc(C)c(NC(=O)CSc2nncn3c2cc2sccc23)c1 | nt | nt | 3% | 6% | nt | nt
Cc1ccc(N(C)S(=O)(=O)c2cccc(C(=O)NCC(c3ccco3)N3CCCC3)c2)cc1 (centres undefined) | -16% | 3% | 3% | 10µM* | -4% | -3
CSc1cccc(NC(=O)C2CCCN(C(=O)c3cnn(-c4ccc(F)cc4)c3-n3cccc3)C2)c1 (centres undefined) | nt | nt | -4% | ? | nt | nt
O=c1c2cnn(-c3ccccc3)c2nc(-c2cccs2)n1-c1cccc(Cl)c1 | -6% | ? | -5% | 8.9µM* | 5% | -9
NC(=O)C1CCN(c2nc(-c3ccc(Cl)cc3)cs2)CC1 | nt | -2% | nt | nt | nt | nt
COc1ccc(-c2cccc(NC(=O)c3ccco3)c2)nn1 | 4% | 1% | 2% | -4% | 1% | 3
Cc1ccccc1S(=O)(=O)N1C(c2ccc(Cl)c(Cl)c2)CC=C(C(=O)O)C1c1cccc(Br)c1 (centres undefined) | nt | nt | -20% | 10µM* | nt | nt
CCCCC/C(C=O)=C/c1ccccc1 | nt | nt | nt | nt | -2% | nt
Cc1cc(C)nc(N/N=C/c2ccccc2)n1 | nt | -5% | -1% | 0% | -9% | -1
O=C(NNC(=O)C12CC3CC(CC(C3)C1)C2)c1ccccc1F | 2% | 0% | 11% | 8% | 1% | -45*
[O-]/C(=C(\C(=S)Nc1ccc(SC(F)F)cc1)[n+]1ccccc1)c1cc(Cl)ccc1Cl | -3% | ? | -11% | 6.3µM* | 11% | -4
COc1ccc(/C=N/N2CCOCC2)cc1Cn1nc(C)c([N+](=O)[O-])c1C | 8% | -2% | -2% | -17% | 2% | -1
COc1ccc2c(c1)-c1nc(NC(=O)c3cc(OC)c(OC)c(OC)c3)sc1CC2 | nt | nt | ? | 10µM* | nt | nt
CCOC(=O)C(=CNc1ccc(-c2ccco2)c(Cl)c1)C(=O)OCC | 23% | -9% | 9% | 0% | 1% | -1
Cc1ccc(OCC(=O)NNC(=O)C(C)Sc2ncnc3sc(C)c(C)c23)cc1 (centres undefined) | 5% | -1% | 2% | 0% | 5% | 0
COC(=O)CC1Oc2ccc(Cl)cc2-n2cc(-c3ccc(C)cc3)nc21 (centres undefined) | nt | nt | 5% | -12% | 3% | nt
SMILES | uPA surface inh | Mm-Cpn inhibitor | GLP1R cytotox | GLP-1R inv ag | GLP1R ag | CCT chaperon mod
COc1cccc(NC(=O)NCCc2ccc(Cl)cc2)c1 | 1% | -26% | 1% | 10µM* | 10% | 1
COc1ccc(-c2sc3ccc(OC)cc3c2-c2ccc(OCCN3CCOCC3)cc2)cc1 | -14% | ? | 8% | 10µM* | -2% | -1
Cc1ccccc1Nc1nnc(-c2ccc(C)c(S(=O)(=O)NCC3CCCO3)c2)c2ccccc12 (centres undefined) | nt | nt | 4% | -30% | nt | nt
O=C(NCc1ccc(F)cc1)c1cccs1 | 12% | 0% | 1% | -14% | -7% | -3
CCN1C(=O)[C@H]2[C@@H](c3ccc(-c4ccc5c(c4)OCO5)cc3)N[C@@](Cc3ccccc3)(C(=O)OC)[C@H]2C1=O | 3% | 2% | 6% | -25% | 12% | -1
N#C/C(C(N)=O)=c1/ccc2c(c1)N1C3=C(CCCC3)CC3CCCCC31N=2 (centres undefined) | 1% | -6% | -11% | -13% | 1% | -37*
COc1ccc(C[C@H](N)C(=O)N[C@H]2[C@@H](O)[C@H](n3cnc4c(N(C)C)ncnc43)O[C@@H]2CO)cc1 | 1µM* | -3% | -9% | 4% | -1% | -1
Cc1cccc(N2CCN(C(=O)c3cc4ccc5cccnc5c4[nH]3)CC2C)c1 (centres undefined) | nt | nt | -10% | ? | nt | nt
NC(=S)N/N=C/c1cccc(/C=N/NC(N)=S)c1 | -2% | 2% | -11% | 51% | 11% | -4
O=C(CCl)N(Cc1cc(=O)[nH]c2ccccc12)c1ccccc1 | ? | -5% | ? | 2.8µM* | -8% | -4
O=C(Cc1ccccc1)NC1CC(=O)N(c2ccccc2)C1 (centres undefined) | nt | nt | 2% | 5% | nt | nt
CCOc1ccc(C(=O)N2CCC(c3nc4ccccc4o3)CC2)cc1 | nt | nt | -2% | -17% | nt | nt
O=C(CCCn1c(=O)c2ccccc2n(Cc2cccc(Cl)c2)c1=O)NCCc1ccc(Cl)cc1 | nt | nt | 3% | 1% | nt | nt
CC(CNC(=O)c1ccc2nc(CCc3ccccc3)oc2c1)c1ccccc1 (centres undefined) | nt | nt | -13% | -5% | nt | nt
CCOC(=O)N1CCN(c2cc(NCCC(=O)O)c3c4c(onc24)-c2ccccc2C3=O)CC1 | -2% | ? | ? | 6% | 4% | -6
CCc1sc(C(=O)Nc2ccc(NC(C)=O)cc2)cc1C | -2% | -4% | 1% | 0% | 4% | 0
O=C(COC(=O)c1cccc([N+](=O)[O-])c1)Nc1ccc(Cl)cn1 | -2% | 2% | 4% | 57% | 5% | -42*
CN(C)c1ccc(CNC(=O)CCc2ccc(S(=O)(=O)N3CCCCCC3)cc2)cc1 | -6% | 2% | -8% | 11µM* | 21% | 1
CCN(CC)CCCNC(=O)Cc1csc2nc(-c3ccc(Cl)cc3)cn12 | nt | nt | 2% | ? | nt | nt
Cc1c(O)ccc2c(CN3CCN(C/C=C/c4ccccc4)CC3)cc(=O)oc12 | 2% | -6% | i | 3.5µM* | 7% | 2
CC(NCC(=O)Nc1cc(S(=O)(=O)N2CCOCC2)ccc1Cl)c1ccc(Cl)cc1Cl (centres undefined) | -10% | 1% | -16% | 5.6µM* | 0% | 3
